Shown are actives, neighbours in structure and some others; about 2.4% of the full set was active somewhere.
TRAIL sens C8: sensitizes caspase-8 expressing cells to TRAIL. inhibition (viability loss, TRAIL sensitization), % at 10 µM. NB7+C8 cells + TRAIL, ATPlite viability luminescence. 1% of 360,000 active. AID 624354;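 active = compounds causing at least 50% loss of cell viability in the single-dose screen, relative to plate controls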
STAT3 blocker: reduces IL-6 driven STAT3 reporter signal | AID 862 | inhibition, % at 5.5 µM | 0.89% of 190,000 active | U3A cells, IL-6 STAT3-luciferase reporter, luminescence; host cell line lacks STAT1;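 active = inhibition above the mean inhibition across all screened compounds plus 3 SD, cut at about 44% in these data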;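 note: 0% = DMSO only wells and 100% = 100 µM nifuroxazide control wells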
HSF1 inh: HSF1 inhibition; NIH3T3-HGL HSE-luciferase, MG132-induced, luminescence 8 h; hits give low values; activity change, negative = inhibition, % at 7.5 µM (by protocol); 0.77% of 300,000 active; AID 2098;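 active = more than half of replicate wells show activity change below -50%, luminescence cut by over half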;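 note: luciferase reports HSF-1 transcriptional activity via heat shock element; 0% = median of DMSO wells and -100% = zero luminescence signal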
HSP90 refold inh: inhibitors of HSP90 luciferase refolding in rabbit reticulocyte lysate; luciferase refolding luminescence, 3 h; inhibition, % at 5.6 µM; 0.91% of 290,000 active;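 active = inhibition above the screen-wide mean plus 3 SD, computed separately per campaign, cut at about 16% in these data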;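 note: 0% = DMSO wells and 100% = 60 µM geldanamycin wells; inhibitors lower the luminescence because luciferase stays unfolded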
STAT1 blocker: inhibitors of IFN-gamma induced STAT1 signaling; NIH 3T3 STAT1-luciferase reporter, luminescence; inhibition, % at 5.5 µM; 0.35% of 200,000 active;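 active = inhibition above a set limit, the mean inhibition across all tested compounds plus 3 SD, cut at about 34% in these data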;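 note: 0% = IFN-gamma with DMSO and 100% = IFN-gamma with 300 µM nifuroxazide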
PPC-1+TRAIL kill: compounds killing PPC-1 cancer cells with TRAIL present (potentiator screen, no TRAIL-free arm). PPC-1 cells + TRAIL, ATPLite viability luminescence. cell killing (% activity), % at 4 µM or 5 µM. 0.41% of 220,000 active. AID 1443;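 active = cell killing above 50% in the first pass at 4 µM, then a duplicate retest at 5 µM averaging 50% or more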;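 note: plate controls were cells with TRAIL plus DMSO for no effect and medium-only wells lacking cells for full effect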
Active calls of the source: *; / = no result given.

SMILES	TRAIL sens C8	STAT3 blocker	HSF1 inh	HSP90 refold inh	STAT1 blocker	PPC-1+TRAIL kill
NC(C(=O)O)C1ON=C(Cl)C1O (centres undefined)	78*	/	-1	/	/	/
COC(=O)c1sc(NC(=S)NC(=O)c2ccc(F)cc2)nc1C	/	-8	5	0	-14	10
CCOC(=O)CSc1ccc(C(=O)NCCCN2CCOCC2)cc1[N+](=O)[O-]	-8	/	-69*	-5	/	/
OC1COC(OCc2ccccc2)C(O)C1O (centres undefined)	-3	/	2	4	/	-3
Cc1cc2ncc(-c3ccc(Cl)cc3)c(N)n2n1	35	-10	14	-2	-32	28
O=C(NCc1ccccc1)C(CCc1ccccc1)n1c(=O)c(-c2ccccc2)nc2ccccc21 (centres undefined)	8	/	/	/	/	/
CC(=NCCc1ccccc1)C1=C(O)CSC1=O	6	11	-79*	-4	-14	4
CCOC(=O)c1c(NC(=O)COC(=O)Cc2c[nH]c3ccccc23)sc(C(=O)N(C)C)c1C	5	/	-3	/	/	/
C=CCn1c2ccccc2c2nnc(SCC(=O)O)nc21	-6	/	-60*	-4	/	/
c1ccc2c(c1)[nH]c1c(N3CCSCC3)ncnc12	3	-7	/	-1	38*	/
O=C(Nc1ccc(Cl)c([N+](=O)[O-])c1)c1ccc(NCCCN2CCOCC2)c([N+](=O)[O-])c1	56*	8	-7	-1	23	12
COc1ccc(CC(=O)Nc2cccc(SC)c2)cc1	0	4	5	4	21	20
COC(=O)C(c1ccccc1)C1(O)CC(C)N(C)CC1C (centres undefined)	0	/	-76*	1	/	/
NNc1nc(-c2ccccc2)nc2sc3c(c12)CCCC3	64*	-40	-43	8	-44	21
CCOc1ccc(C(=O)N/N=C/c2ccc(SC)cc2)cc1	5	-2	5	4	-9	18
c1ccc2[nH]c(N3CCOCC3)nc2c1	-13	16	-4	4	11	3
O=C(Nc1cccc(-c2nc3ncccc3o2)c1)c1sc2cc(Cl)ccc2c1Cl	16	0	2	0	-5	14
O=C(NNc1nc(=O)c2cccnc2s1)c1ccccc1O	53*	12	-3	3	7	24
COc1ccc(C(=O)O/N=C(\N)c2ccc(Br)cc2)cc1	70*	/	4	-2	/	/
CN=c1scc(-c2ccco2)n1/N=C/c1ccc(O)c(O)c1	38	1	-83*	17*	0	29
Cc1ccc(NC(=O)CN2C(=O)NC3(CCCC3)C2=O)c(Cl)c1	-18	/	-84*	0	/	/
O=C1NN=C2CCCCCC12 (centres undefined)	-9	/	/	/	/	/
N/C(=N\OC(=O)c1ccccc1)c1ccn[nH]1	56*	/	21	6	/	/
CCOc1ccc(-c2cc(C(=O)N3CCC(C)CC3)c3ccccc3n2)cc1	54*	/	26	0	/	/
COc1cc(O)oc1C=Nc1ccc(C(=O)O)cc1	19	9	-62*	1	-1	11
SMILES	TRAIL sens C8	STAT3 blocker	HSF1 inh	HSP90 refold inh	STAT1 blocker	PPC-1+TRAIL kill
CC(=O)c1ccc(NC(=S)Nc2cccc3ccccc23)cc1	1	/	-67*	9	/	/
C=CCOc1ccccc1CNc1cccc(F)c1	-16	-14	5	-4	0	-12
COc1ccc(S(=O)(=O)Nc2ccc3c(c2)C(=O)N([C@@H](C)CO)C[C@@H](C)[C@H](CN(C)S(=O)(=O)c2ccc(F)cc2)OCCCC[C@H](C)O3)cc1	-3	/	/	/	/	/
COc1ccc(CC(C)Nc2cccc(SC)c2)cc1 (centres undefined)	3	/	-59*	1	/	/
O=C(/C=C/[C@H]1O[C@@H](n2cnc3c(NC(=O)c4ccccc4)ncnc32)[C@H](O)[C@@H]1O)NCC1CCCCC1	9	/	/	/	/	/
COc1cccc(-c2onc3ccc(C(=O)/C=C/N(C)C)cc23)c1	-10	/	-2	2	/	/
COc1ccc(-c2nnc3n2N=C(C)CS3)cc1	-3	13	-6	4	4	20
Cc1c(C(=O)Nc2ccc(F)cc2)sc2ncn(CC(=O)N3CCCCC3)c(=O)c12	9	/	-55*	-5	/	/
O=C(O)/C=C/C(=O)NNC(=O)c1cc(-c2ccccc2)n[nH]1	51*	15	-9	1	1	22
CC(=O)c1ccc(NC(=S)N2CCCC(CO)C2)cc1 (centres undefined)	19	15	-8	2	-15	34
CC(=O)NC(c1ccccc1)c1nc(/C=C/c2ccccc2)cs1 (centres undefined)	1	/	/	/	/	/
COc1cc(CN2C[C@@H](CO)O[C@@H](n3cnc4c(NCCCO)ncnc43)C2)cc(OC)c1OC	1	/	/	/	/	/
CCOc1ccc(CCNC(=O)c2nn(C)c3c2CS(=O)(=O)c2ccccc2-3)cc1	-10	/	-53*	-2	/	/
O=C(O)c1ccc(N=Nc2c(O)[nH]c3ccc(Br)cc23)cc1	-10	/	-21	18*	/	/
COC(=O)c1cc2ccsc2n1Cc1nc(-c2ccc(Cl)cc2)oc1C	-11	4	-79*	-2	-1	-10
COc1ccc(C(=O)c2no[n+]([O-])c2C(=O)c2ccc(OC)cc2)cc1	93*	11	14	5	17	19
CCc1nc2c(OCCn3cccc3)cccn2c1N(C)C(=O)c1ccc(C)cc1	4	/	/	/	/	/
CC(=O)c1ccc(NC(=O)Nc2ccccc2)cc1	60*	35	16	-3	-23	40
CNC(=S)N(CCc1c(C)[nH]c2ccc(OC)cc12)Cc1cc(OC)c(OC)c(OC)c1	-15	4	-2	0	1	14
COc1ccc(N(C(C)C(=O)NN=C2CCCCCCC2)S(C)(=O)=O)cc1 (centres undefined)	7	10	6	0	1	8
O=[N+]([O-])c1c(Nc2ccccn2)cc(Cl)c2nonc12	85*	/	98	12	/	18
CCOc1cc(/C=N/N=C(/N)c2nonc2N)cc(Br)c1OCc1ccc(Cl)cc1	57*	7	-11	1	-10	9
COc1cccc(NC(=O)Nc2cccc(C(=O)O)c2)c1	25	92*	-32	77*	88*	21
CC(C)N1CC(=O)N2CSCC2C1=O (centres undefined)	-5	/	/	/	/	/
COc1ccccc1N1CCN(C(=O)CSc2ncccc2-c2nc3ccccc3[nH]2)CC1	-6	28	-21	22*	5	8

High-throughput results from PubChem.
